# Source: PubChem
# Shown are actives, neighbours in structure and some others; about 3.7% of the full set was active somewhere.
# TGFb SMAD3 inh: qHTS for Inhibitors of TGF-b; HepG2 CAGA-GFP TGF-b/SMAD3 reporter, GFP fluorescence, 18 h; TGF-beta stimulated, 500 pg/mL final; Potency, µM (top dose mostly 46.1 µM), inactives show top-dose activity, negative = inhibition, actives largely listed as inhibitors; 1.2% of 410,000 active; note: % is set by controls: 0 for no effect and ±100 for the full control effect; nearly all actives have a fitted effect of over 65% in size
#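 HEPG2 CAGA-GFP reporter cells (1000/well, DMEM with 1% FBS) received compounds, then recombinant TGF-beta at 500 pg/mL final for 18 hours at 37 degrees C. Per-cell GFP summed per well was normalised to unstimulated and stimulated DMSO controls before curve fitting.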
# S2 tox: Viability Counterscreen for Primary qHTS for Inhibitors of ATXN expression. S2 cells (HEK-293 line with an ATXN2-luciferase reporter) viability, CellTiter-Fluor protease fluorescence, 24 h. Potency, µM (titrated, usually from 56.7 µM), most hits filed as cytotoxic. 0.49% of 400,000 active. AID 651635, 2014; note: nearly all actives have a fitted effect of over 40% in size
# ATXN2 expr inh: Primary qHTS for Inhibitors of ATXN expression; AID 1745845, 2022; Potency, µM (doses to about 57 µM), inactives show top-dose activity change, negative = inhibition, hits mostly inhibitors; HEK-293 ATXN2-luciferase reporter, luminescence, 24 h; 0.72% of 360,000 active; note: % is set by controls: 0 for no effect and ±100 for the full control effect; nearly all actives have a fitted effect of over 55% in size
#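 ATXN2-luciferase reporter cells (luciferase flanked by upstream and downstream ATXN2 gene portions) were treated 24 h at 37 °C with compounds at up to 57 uM. SteadyGlo luminescence gave expression; GF-AFC fluorescence gave viability.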
# HepG2 tox-1: qHTS for Inhibitors of TGF-b: Cytotox Counterscreen; HepG2 CAGA-GFP viability, ATP luminescence, 18 h; Potency, µM (top dose mostly 46.1 µM), for the others: top-dose activity change, negative = cytotoxicity, hits mostly cytotoxic; 0.76% of 410,000 active
#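 CellTiter-Glo luminescence gave cytotoxicity after 18 hours at 37 degrees C. The cells were HepG2 CAGA-GFP in 1% FBS DMEM, stimulated with 500 pg/mL TGF-beta after compound addition. %Activity was normalised to no-cell wells (complete cell-killing) and DMSO (no toxicity), and curves were fitted and classified.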
# GLP1R inv ag: qHTS of GLP-1 Receptor Inverse Agonists (Inhibition Mode) | Glucagon-like peptide 1 receptor (Homo sapiens), P43220 | HEK293 GLP-1R CRE-luciferase, luminescence, 24 h; GLP-1R form is constitutively active | Potency, µM (series often up to 38.3 µM), without a hit: at the top dose activity change, negative = inhibition, most hits filed as inhibitors | 1.6% of 410,000 active; note: % is set by controls: 0 for no effect and ±100 for the full control effect; nearly all actives have a fitted effect of over 55% in size
# Target sequence (P43220 whole entry, looked up): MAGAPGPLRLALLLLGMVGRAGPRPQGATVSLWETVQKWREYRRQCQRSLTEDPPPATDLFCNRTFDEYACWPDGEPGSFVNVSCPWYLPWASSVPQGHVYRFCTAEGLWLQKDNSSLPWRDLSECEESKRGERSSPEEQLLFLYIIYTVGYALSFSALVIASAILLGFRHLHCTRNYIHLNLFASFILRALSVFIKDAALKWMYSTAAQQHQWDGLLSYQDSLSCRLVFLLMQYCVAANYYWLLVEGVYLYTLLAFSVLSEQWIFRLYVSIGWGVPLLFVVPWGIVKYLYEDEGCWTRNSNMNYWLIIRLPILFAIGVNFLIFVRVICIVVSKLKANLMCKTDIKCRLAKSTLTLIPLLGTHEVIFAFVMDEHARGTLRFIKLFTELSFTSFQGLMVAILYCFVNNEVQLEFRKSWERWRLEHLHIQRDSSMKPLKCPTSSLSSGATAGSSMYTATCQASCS
#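 Luminescence readout: a drop in cAMP-driven luciferase signal flags inverse agonism at a constitutively active GLP-1R stably expressed in HEK293. Compound exposure lasted 24 hr at 37 deg C, 5% CO2.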
# GLP1R ag: qHTS of GLP-1 Receptor Agonists; AID 624172, 2012; Glucagon-like peptide 1 receptor (Homo sapiens), P43220; Potency, µM (top dose mostly 45.6 µM), without a hit: top-dose activation, hits mostly activators; 0.007% of 380,000 active; HEK293 GLP-1R CRE-luciferase, luminescence, 4-6 h; cells express a hypersensitive GLP-1R form; note: % of control where 0% means no effect
# TGFb CAGA inh: qHTS for Inhibitors of TGF-b: Confirmation of Cherry Picks. 63% of 1,600 active. Potency, µM (doses to about 46.1 µM), inactives show at the top dose activity, negative = inhibition, actives largely listed as inhibitors. shares compounds with TGFb SMAD3 inh. HepG2 CAGA-GFP TGF-b reporter, GFP fluorescence, 18 h; cells stimulated with TGF-beta, 500 pg/mL; note: % is set by controls: 0 for no effect and ±100 for the full control effect; nearly all actives have a fitted effect of over 65% in size
# HepG2 tox-2: qHTS for Inhibitors of TGF-b: Cytotox Counterscreen for Cherry Picks | shares compounds with TGFb SMAD3 inh | AID 720535, 2013 | 27% of 1,600 active | Potency, µM (highest dose often 46.1 µM), without a hit: top-dose activity, negative = cytotoxicity, usual class: inhibitors | HepG2 CAGA-GFP viability, ATP luminescence, 18 h; cells stimulated with TGF-beta, 500 pg/mL; note: % is set by controls: 0 for no effect and ±100 for the full control effect; nearly all actives have a fitted effect of over 70% in size
# CCL64 TGFb inh: qHTS for Inhibitors of TGF-b: CCL64 Cells Orthogonal Assay for Cherry Picks. shares compounds with TGFb SMAD3 inh. CCL64 CAGA-GFP reporter, TGF-b stimulated, GFP fluorescence, 18 h. Potency, µM (titrated, usually from 46.1 µM), inactives show at the highest dose activity, negative = inhibition, most hits filed as inhibitors. 41% of 1,600 active; note: nearly all actives have a fitted effect of over 65% in size
# TGFb COP inh: qHTS for Inhibitors of TGF-b: Hit Validation in HepG2 Cells using COP promoter. HepG2 COP-GFP TGF-b reporter, GFP fluorescence, 18 h; cells stimulated by added recombinant TGF-beta. Potency, µM (highest dose often 46.1 µM), for inactives: at the highest dose activity, negative = inhibition, hits mostly inhibitors. shares compounds with TGFb SMAD3 inh. 3% of 1,600 active; note: nearly all actives have a fitted effect of over 70% in size
# An asterisk follows results filed as active; i = inactive; u = inconclusive; x = no result shown. Calls come from the whole dose curve; as a rule, active = well fitted curve in the direction sought with a large enough effect; inconclusive = small, poorly fitted or top-dose-only effect, or another doubt; inactive = no such curve, though single readings can be large; an effect the other way counts as inactive or inconclusive. Potency is the fitted concentration of half-maximal effect.
SMILES,TGFb SMAD3 inh,S2 tox,ATXN2 expr inh,HepG2 tox-1,GLP1R inv ag,GLP1R ag,TGFb CAGA inh,HepG2 tox-2,CCL64 TGFb inh,TGFb COP inh
O=[N+]([O-])c1c(Nc2ccc(O)cc2)cc(Cl)c2nonc12,2.8µM*,x,x,5µM*,u,-11%,3.3µM*,3.7µM*,2.9µM*,4.6µM*
OC(Cc1ccc2ccccc2n1)c1ccccc1 (stereo not drawn),2%,x,x,-9%,x,x,x,x,x,x
Cc1ccc(NC(=O)C(C)c2ccc(-c3ccccc3)c(F)c2)cc1 (stereo not drawn),10µM*,i,-26%,-33%,u,2%,-10%,-13%,0%,-2%
COC(=O)c1sc(NC(=O)c2ccc([N+](=O)[O-])o2)c(C#N)c1C,4.5µM*,u,x,-54%,u,-3%,7.3µM*,10µM*,15µM*,41%
Cc1ccc(-c2nc3cc(C)c(Br)c(C)n3c2Cc2ccccc2)cc1,-1%,i,91%,-20%,u,-1%,x,x,x,x
CSc1ncc2c(n1)-c1ccccc1N(Cc1ccc(Cl)cc1)S2(=O)=O,0%,i,-6%,4%,6%,x,x,x,x,x
C[C@H](O)CN(C)C,x,x,x,x,x,-3%,x,x,x,x
Cc1ccc(CNC(=O)c2cc3c(C)nc4ccccc4c3o2)cc1,u,u,u,-15%,u,-6%,18µM*,-25%,-8%,24%
CCCCOc1ccc(C(=O)C(CN2CCOCC2)c2ccccc2)cc1 (stereo not drawn),u,x,u,-105%,u,-9%,x,x,x,x
